Test results: PubChem BioAssay AID1159580 (chemical genetic matrix, 2015)
Where “and” joins values, the source holds several entries; their conditions need not be identical. Equal values may be shown once. Screen size: about 5,500 compounds; about 2,000 (36%) were called active. About 18% were inconclusive and are not listed. Cut-off read from the data, not from the text of the source: active = normalized growth mostly below about 0.91 (no sharp cut-off); inconclusive = no clear call, values can overlap the other calls; inactive = mostly above about 0.92. Some of the results follow.

Experiment: chemical genetic growth profiling, strain panel (AID 1159580);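 note: tested at 20 µM; growth read once vehicle control cultures reached saturation at 30 °C; 1 = growth at the plate median or of vehicle wells; lower values mean less growth of the strain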
Details: S. cerevisiae deletion strains, growth OD

Measured: normalized growth

CC(C)[N+](C)(CCC(C(N)=O)(c1ccccc1)c1ccccc1)C(C)C
inactive: locus YAL013W, strain DEP1, stronger effect = lower value 1.01 | locus YAL021C, strain ccr4, stronger effect = lower value 0.997 | locus YAL026C, strain drs2, stronger effect = lower value 0.999 | locus YAL030W, strain snc1, stronger effect = lower value 0.993 | locus YBL061C, strain skt5, stronger effect = lower value 0.992 | locus YBR009C, strain hhf1, stronger effect = lower value 0.994 | locus YBR021W, strain FUR4, stronger effect = lower value 1 | locus YBR023C, strain chs3, stronger effect = lower value 0.979 | locus YBR171W, strain sec66, stronger effect = lower value 0.987 | locus YBR229C, strain ROT2, stronger effect = lower value 1.01 | locus YBR231C, strain swc5, stronger effect = lower value 0.991 | locus YBR279W, strain paf1, stronger effect = lower value 0.97 | locus YCL011C, strain gbp2, stronger effect = lower value 0.966 | locus YCL016C, strain dcc1, stronger effect = lower value 0.953 | locus YCL029C, strain bik1, stronger effect = lower value 1 | locus YCL061C, strain MRC1, stronger effect = lower value 0.97 | locus YCL069W, strain vba3, stronger effect = lower value 0.993 | locus YCR088W, strain abp1, stronger effect = lower value 0.986 | locus YDL005C, strain med2, stronger effect = lower value 0.996 | locus YDL035C, strain GPR1, stronger effect = lower value 1.01 | locus YDL040C, strain nat1, stronger effect = lower value 0.996 | locus YDL074C, strain BRE1, stronger effect = lower value 1.01 | locus YDL101C, strain DUN1, stronger effect = lower value 1.01 | locus YDL185W, strain tfp1, stronger effect = lower value 0.996 | locus YDL192W, strain arf1, stronger effect = lower value 1 | locus YDR001C, strain nth1, stronger effect = lower value 0.987 | locus YDR069C, strain doa4, stronger effect = lower value 1 | locus YDR101C, strain arx1, stronger effect = lower value 0.999 | locus YDR137W, strain rgp1, stronger effect = lower value 0.987 | locus YDR150W, strain NUM1, stronger effect = lower value 1.01 | locus YDR159W, strain sac3, stronger effect = lower value 0.997 | locus YDR162C, strain NBP2, stronger effect = lower value 1 | locus YDR195W, strain ref2 1.02 | locus YDR297W, strain sur2, stronger effect = lower value 0.991 | locus YDR318W, strain mcm21, stronger effect = lower value 0.999 | locus YDR334W, strain swr1, stronger effect = lower value 0.981 | locus YDR335W, strain msn5, stronger effect = lower value 0.99 | locus YDR388W, stronger effect = lower value 1 | locus YDR392W, strain spt3, stronger effect = lower value 0.9 | locus YDR502C, strain sam2, stronger effect = lower value 0.986 | locus YEL003W, strain gim4, stronger effect = lower value 1.01 | locus YEL037C, strain rad23, stronger effect = lower value 0.987 | locus YEL061C, strain CIN8 (second series), stronger effect = lower value 0.988 | locus YEL061C, strain CIN8, stronger effect = lower value 0.999 | locus YER015W, strain faa2, stronger effect = lower value 0.995 | locus YER016W, strain bim1, stronger effect = lower value 0.998 | locus YER110C, stronger effect = lower value 1 | locus YER111C, strain swi4, stronger effect = lower value 0.981 | locus YER155C, strain BEM2 (second series), stronger effect = lower value 1 | locus YER155C, strain BEM2, stronger effect = lower value 1.02 | locus YER167W, strain BCK2, stronger effect = lower value 0.999 | locus YFR010W, strain ubp6, stronger effect = lower value 0.986 | locus YGL078C, strain dbp3, stronger effect = lower value 0.996 | locus YGL086W, strain mad1, stronger effect = lower value 1 | locus YGL167C, strain pmr1, stronger effect = lower value 0.989 | locus YGL173C, strain kem1, stronger effect = lower value 0.998 | locus YGL227W, strain vid30, stronger effect = lower value 0.98 | locus YGL240W, strain doc1, stronger effect = lower value 1 | locus YGL248W, strain PDE1, stronger effect = lower value 1 | locus YGL253W, strain hxk2, stronger effect = lower value 0.983 | locus YGR135W, strain pre9, stronger effect = lower value 0.978 | locus YGR252W, strain gcn5, stronger effect = lower value 0.896 | locus YHR013C, strain ard1, stronger effect = lower value 0.961 | locus YHR027C, strain rpn1, stronger effect = lower value 0.997 | locus YHR030C, strain SLT2, stronger effect = lower value 0.998 and 1 | locus YHR079C, strain IRE1 (second series), stronger effect = lower value 0.998 | locus YHR079C, strain IRE1, stronger effect = lower value 0.994 | locus YHR094C, strain hxt1, stronger effect = lower value 0.995 | locus YHR129C, strain ARP1, stronger effect = lower value 1.01 | locus YHR142W, strain chs7, stronger effect = lower value 0.939 | locus YHR200W, strain rpn10, stronger effect = lower value 1 | locus YIL066C, strain RNR3, stronger effect = lower value 1.01 | locus YIL073C, strain SPO22, stronger effect = lower value 0.988 | locus YIL125W, strain kgd1, stronger effect = lower value 0.993 | locus YIR030C, strain dcg1, stronger effect = lower value 1.02 | locus YJL092W, strain hpr5, stronger effect = lower value 0.986 | locus YJL095W, strain BCK1 (second series), stronger effect = lower value 0.988 | locus YJL095W, strain BCK1, stronger effect = lower value 1.01 | locus YJL115W, strain asf1, stronger effect = lower value 0.993 | locus YJL129C, strain trk1, stronger effect = lower value 0.991 | locus YJL134W, strain LCB3, stronger effect = lower value 1.02 | locus YJL154C, strain vps35, stronger effect = lower value 1 | locus YJL164C, strain tpk1, stronger effect = lower value 0.987 | locus YJL166W, strain qcr8, stronger effect = lower value 0.972 | locus YJL168C, strain set2, stronger effect = lower value 0.99 | locus YJL187C, strain SWE1 (second series), stronger effect = lower value 1.01 | locus YJL187C, strain SWE1, stronger effect = lower value 1 | locus YJR043C, strain POL32, stronger effect = lower value 1.01 | locus YJR066W, strain TOR1, stronger effect = lower value 0.943 | locus YKL009W, strain mrt4, stronger effect = lower value 1 | locus YKL068W, stronger effect = lower value 0.998 | locus YKL085W, strain MDH1 (second series), stronger effect = lower value 0.995 | locus YKL085W, strain MDH1, stronger effect = lower value 0.995 | locus YKL160W, strain elf1, stronger effect = lower value 0.961 | locus YKL190W, strain CNB1, stronger effect = lower value 0.98 | locus YKR001C, strain vps1, stronger effect = lower value 0.997 | locus YKR026C, strain gcn3, stronger effect = lower value 0.998 | locus YKR091W, strain srl3, stronger effect = lower value 0.992 | locus YLL001W, strain dnm1, stronger effect = lower value 0.96 | locus YLL026W, stronger effect = lower value 0.99 | locus YLL041C, strain sdh2, stronger effect = lower value 0.995 | locus YLR027C, strain aat2, stronger effect = lower value 0.994 | locus YLR039C, strain RIC1, stronger effect = lower value 1.07 | locus YLR058C, strain SHM2, stronger effect = lower value 1.01 | locus YLR102C, strain apc9, stronger effect = lower value 0.999 | locus YLR113W, strain HOG1, stronger effect = lower value 1.04 | locus YLR221C, strain rsa3, stronger effect = lower value 0.972 | locus YLR258W, strain gsy2, stronger effect = lower value 0.98 | locus YLR262C, strain YPT6 (second series), stronger effect = lower value 1 | locus YLR262C, strain YPT6, stronger effect = lower value 1.03 | locus YLR268W, strain sec22, stronger effect = lower value 0.987 | locus YLR320W, strain mms22, stronger effect = lower value 0.971 | locus YLR330W, strain CHS5, stronger effect = lower value 1.01 | locus YLR342W, strain FKS1 (second series), stronger effect = lower value 1.02 | locus YLR342W, strain FKS1, stronger effect = lower value 0.994 | locus YLR357W, strain rsc2, stronger effect = lower value 0.971 | locus YLR370C, strain arc18, stronger effect = lower value 0.975 | locus YLR371W, strain rom2, stronger effect = lower value 0.981 | locus YLR384C, strain iki3, stronger effect = lower value 0.991 | locus YLR418C, strain cdc73, stronger effect = lower value 0.923 | locus YML016C, strain PPZ1, stronger effect = lower value 1.01 | locus YML032C, strain rad52, stronger effect = lower value 0.993 | locus YML120C, strain ndi1, stronger effect = lower value 0.946 | locus YML124C, strain tub3, stronger effect = lower value 0.993 | locus YMR058W, strain fet3, stronger effect = lower value 0.998 | locus YMR078C, strain ctf18, stronger effect = lower value 1 | locus YMR125W, strain sto1, stronger effect = lower value 0.978 | locus YMR129W, stronger effect = lower value 0.996 | locus YMR205C, strain PFK2, stronger effect = lower value 0.974 | locus YMR223W, strain ubp8, stronger effect = lower value 0.987 | locus YMR231W, strain pep5, stronger effect = lower value 1 | locus YMR307W, strain GAS1, stronger effect = lower value 0.9 | locus YNL067W, strain RPL9B, stronger effect = lower value 0.997 | locus YNL071W, strain lat1, stronger effect = lower value 0.983 | locus YNL128W, strain TEP1, stronger effect = lower value 1.01 | locus YNL153C, strain GIM3, stronger effect = lower value 1.01 | locus YNL183C, strain NPR1, stronger effect = lower value 0.964 | locus YNL209W, strain ssb2, stronger effect = lower value 0.986 | locus YNL233W, strain BNI4, stronger effect = lower value 1.01 | locus YNL248C, strain rpa49, stronger effect = lower value 0.992 | locus YNL250W, strain rad50, stronger effect = lower value 0.987 | locus YNL271C, strain bni1, stronger effect = lower value 1 | locus YNL298W, strain CLA4, stronger effect = lower value 1 | locus YNL307C, strain MCK1, stronger effect = lower value 0.988 | locus YNL322C, strain KRE1 (second series), stronger effect = lower value 0.966 | locus YNR049C, strain mso1, stronger effect = lower value 0.995 | locus YNR052C, strain pop2, stronger effect = lower value 0.995 | locus YOL012C, strain htz1 0.833 | locus YOL147C, strain pex11, stronger effect = lower value 1 | locus YOR001W, strain rrp6, stronger effect = lower value 1.03 | locus YOR061W, strain CKA2, stronger effect = lower value 1.01 | locus YOR069W, strain VPS5, stronger effect = lower value 1.01 | locus YOR070C, strain gyp1, stronger effect = lower value 1 | locus YOR080W, strain dia2, stronger effect = lower value 1 | locus YOR083W, strain WHI5, stronger effect = lower value 0.963 | locus YOR106W, strain vam3, stronger effect = lower value 0.976 | locus YOR136W, strain idh2, stronger effect = lower value 0.985 | locus YOR144C, strain elg1, stronger effect = lower value 1 | locus YOR184W, strain ser1, stronger effect = lower value 0.979 | locus YOR231W, strain MKK1, stronger effect = lower value 0.972 | locus YOR265W, strain rbl2, stronger effect = lower value 0.994 | locus YOR270C, strain vph1, stronger effect = lower value 0.984 | locus YOR290C, strain snf2, stronger effect = lower value 0.923 | locus YOR316C, strain cot1, stronger effect = lower value 1.01 | locus YPL051W, strain arl3, stronger effect = lower value 0.998 | locus YPL055C, strain LGE1, stronger effect = lower value 0.991 | locus YPL078C, strain atp4, stronger effect = lower value 0.974 | locus YPL106C, strain sse1, stronger effect = lower value 0.961 | locus YPL240C, strain hsp82, stronger effect = lower value 1 | locus YPL256C, strain CLN2, stronger effect = lower value 1 | locus YPR119W, strain clb2, stronger effect = lower value 0.991 | locus YPR141C, strain kar3, stronger effect = lower value 0.993 | locus YPR163C, strain tif3, stronger effect = lower value 0.998 | locus YPR167C, strain met16, stronger effect = lower value 0.979 | strain wtn01, stronger effect = lower value 0.98
